Results filed as inconclusive are left out. More than one record can exist for a structure, and the calls need not agree. The source made the active and inactive calls. How the source made its calls, unless noted: active means hit-call score of the fitted dose curve at least 0.9, where 1 is the maximum; inconclusive means response in the unintended direction; inactive means score below 0.9.
Assays:
[1] = biological target: Peroxisome proliferator-activated receptor gamma (Homo sapiens) (UniProt P37231); experiment: OT_PPARg_PPARgSRC1_0480: Odyssey Thera (OT) 8-hour Protein-Complementation Assay for Peroxisome Proliferator-activated Receptor Gamma / SRC-1 Co-activator (AID 2283387);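 further: nuclear to cytoplasmic split Venus YFP fluorescence ratio reporting PPARg SRC-1 interaction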
Peroxisome proliferator-activated receptor gamma (Homo sapiens), sequence (P37231 whole entry, looked up, the tested form may be a part): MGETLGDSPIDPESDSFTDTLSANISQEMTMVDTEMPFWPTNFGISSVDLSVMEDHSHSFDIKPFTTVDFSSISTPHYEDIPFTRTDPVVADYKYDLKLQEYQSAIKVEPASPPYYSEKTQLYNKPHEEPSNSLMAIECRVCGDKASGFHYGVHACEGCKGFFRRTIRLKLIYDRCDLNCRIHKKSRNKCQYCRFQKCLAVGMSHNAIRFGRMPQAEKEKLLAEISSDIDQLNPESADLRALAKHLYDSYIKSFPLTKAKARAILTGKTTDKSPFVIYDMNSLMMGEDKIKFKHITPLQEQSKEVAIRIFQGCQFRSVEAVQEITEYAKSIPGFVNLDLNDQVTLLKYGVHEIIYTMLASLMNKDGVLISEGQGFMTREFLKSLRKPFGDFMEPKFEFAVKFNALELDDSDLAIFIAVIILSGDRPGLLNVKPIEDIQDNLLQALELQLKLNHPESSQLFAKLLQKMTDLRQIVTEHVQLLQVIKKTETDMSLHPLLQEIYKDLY
In short: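 Split-YFP (IFP1/IFP2) PPARg/SRC-1 reporter, HEK293T, 37 °C, 5% CO2; 8 h compound; formaldehyde fix + Draq5; high-content imaging, N/C ratio, ≥350 cells/image, positive direction vs DMSO.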

[2] = biological target: Peroxisome proliferator-activated receptor gamma (Homo sapiens) (UniProt P37231); experiment: OT_PPARg_PPARgSRC1_1440: Odyssey Thera (OT) 24-hour Protein-Complementation Assay for Peroxisome Proliferator-activated Receptor Gamma/ SRC-1 Co-activator (AID 2283388);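 further: nuclear to cytoplasmic ratio of reconstituted Venus YFP fluorescence in fixed imaged cells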
In short: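 Readout is the 488 nm N/C fluorescence ratio from fixed, Draq5-stained HEK293T cells after 24 h compound exposure. Cells carried transiently transfected PPARg and SRC-1 fused to Venus fragments, transfected 48 h before treatment.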

[3] = CEETOX_H295R_11DCORT: CeeTox H295R High-throughput Steroidogenesis Assay for 11-Deoxycortisol (11DCORT) (AID 2283432; active means hit-call score of the fitted dose curve at least 0.9, where 1 is the maximum; inactive means score below 0.9;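 on AC50: 11-deoxycortisol secreted into the medium measured by LC-MS/MS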); details: actives raise or lower the signal
In short: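 Steroidogenesis in human H295R cells: 48 h chemical exposure after forskolin priming, 11-deoxycortisol measured by LC-MS/MS.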

[4] = CEETOX_H295R_OHPREG: CeeTox H295R High-throughput Steroidogenesis Assay for OH-Pregnenolone (OHPREG) (AID 2283434; active means hit-call score of the fitted dose curve at least 0.9, where 1 is the maximum; inactive means score below 0.9); details: actives raise or lower the signal
In short: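 Hormone levels in spent medium were measured by tandem mass spectrometry following liquid-liquid extraction. Cells (H295R) had been forskolin-stimulated (10 uM, 48 h) before a 48 h chemical exposure at 0.1% DMSO, with activity fitted in both directions against DMSO.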

[5] = CEETOX_H295R_OHPROG: CeeTox H295R High-throughput Steroidogenesis Assay for OH-Progesterone (OHPROG) (AID 2283435; active means hit-call score of the fitted dose curve at least 0.9, where 1 is the maximum; inactive means score below 0.9); details: actives raise or lower the signal
In short: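 H295R human adrenal cells were prestimulated 48 h with 10 uM forskolin, then exposed 48 h to test chemical (0.1% DMSO final). 17alpha-hydroxyprogesterone in medium was measured by HPLC-MS/MS after MTBE extraction; bidirectional fitting vs DMSO.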

[6] = CEETOX_H295R_CORTIC: CeeTox H295R High-throughput Steroidogenesis Assay for Corticosterone (CORTIC) (AID 2283437; active means hit-call score of the fitted dose curve at least 0.9, where 1 is the maximum; inactive means score below 0.9;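 further: corticosterone secreted into medium quantified by mass spectrometry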); details: actives raise or lower the signal
In short: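 Corticosterone secreted into medium is measured by reverse-phase HPLC with tandem MS following liquid-liquid extraction. Cells are forskolin-stimulated (10 uM, 48 h) before 48 h test exposure; activity fitted in both directions against DMSO.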

[7] = CEETOX_H295R_CORTISOL: CeeTox H295R High-throughput Steroidogenesis Assay for Cortisol (AID 2283438; active means hit-call score of the fitted dose curve at least 0.9, where 1 is the maximum; inactive means score below 0.9;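 further: cortisol secreted into medium quantified by LC-MS/MS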); details: actives raise or lower the signal
In short: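 H295R human adrenal cells were prestimulated 48 h with 10 uM forskolin, then exposed 48 h to test chemical (0.1% DMSO final). Medium cortisol was quantified by HPLC-MS/MS after MTBE extraction; bidirectional fitting relative to DMSO baseline.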

[8] = CEETOX_H295R_DOC: CeeTox H295R High-throughput Steroidogenesis Assay for DOC (AID 2283439; active means hit-call score of the fitted dose curve at least 0.9, where 1 is the maximum; inactive means score below 0.9); details: actives raise or lower the signal
In short: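 H295R adrenal cells prestimulated 48 h with 10 uM forskolin, then exposed 48 h to test chemical (0.1% DMSO final). Medium 11-deoxycorticosterone extracted with MTBE, quantified by HPLC-MS/MS; bidirectional fit versus DMSO baseline; MTT viability in same wells.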

[9] = CEETOX_H295R_ESTRADIOL: CeeTox H295R High-throughput Steroidogenesis Assay for Estradiol (AID 2283440; active means hit-call score of the fitted dose curve at least 0.9, where 1 is the maximum; inactive means score below 0.9;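 further: estradiol secreted into medium quantified by LC-MS/MS after dansyl derivatisation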); details: actives raise or lower the signal
In short: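 Estradiol in spent medium measured by LC-MS/MS after dansyl chloride derivatisation. Forskolin-primed (10 uM, 48 h) human adrenal H295R cells received test chemical 48 h at 0.1% DMSO; concentrations lowered until MTT viability >/=70%.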

[10] = CEETOX_H295R_ANDR: CeeTox H295R High-throughput Steroidogenesis Assay for Androstenedione (ANDR) (AID 2283436; active means hit-call score of the fitted dose curve at least 0.9, where 1 is the maximum; inactive means score below 0.9); details: actives raise or lower the signal
In short: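 Read-out is androstenedione secreted into medium, measured by tandem mass spectrometry after liquid-liquid extraction. Cells were H295R, dosed for 48 h per modified OECD 456; activity fitted in both directions relative to DMSO.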

Measured: AC50

NCc1cccc(C2CCN(C(=O)c3ccc(C#Cc4ccccc4F)o3)CC2)c1
inactive: [1] | [2]

CC(O)CC(C)(C)O (stereo unspecified)
inactive: [1] | [2]

O=C1O[C@H]([C@@H](O)CO)C(O)=C1O
inactive: [1] | [2]

Cc1cc(F)ccc1-c1cc(N2CC[C@@H](O)[C@H]2CO)ncc1N(C)C(=O)C(C)(C)c1cc(C(F)(F)F)cc(C(F)(F)F)c1
inactive: [1] | [2]

CCN(Cc1cccc(S(=O)(=O)O)c1)c1ccc(C(=C2C=CC(=[N+](CC)Cc3cccc(S(=O)(=O)O)c3)C=C2)c2ccccc2S(=O)(=O)[O-])cc1
inactive: [1] | [2]

c1ccc(C[n+]2cccc3ccccc32)cc1
inactive: [1] | [2]

O=c1[nH]sc2ccccc12
inactive: [1] | [2]

O=CCCCC=O
inactive: [1] | [2]

c1ccc2n[nH]nc2c1
inactive: [1] | [2]

Cc1ncc(CO)c(CO)c1O
inactive: [1] | [2]

CN1C(=O)CC[C@H]1c1cccnc1
inactive: [1] | [2]

Cc1occc1C(=O)Nc1ccc(C(=O)N2CCC(F)(F)/C(=C\C(=O)N3CCC(N4CCCCC4)CC3)c3ccccc32)cc1
inactive: [1] | [2]

COCC(C)OCC(C)OCC(C)O (stereo unspecified)
inactive: [1] | [2]

O=C=NCCCCCCN=C=O
inactive: [1] | [2]

CCO[Si](CCCNC(N)=O)(OCC)OCC
inactive: [1] | [2]

O=c1ccc2ccccc2o1
inactive: [1] | [2]

COc1cc(C(=O)NC2CCN(C)CC2)ccc1Nc1ncc2c(n1)N(C1CCCC1)CC(F)(F)C(=O)N2C
inactive: [1] | [2]

c1ccc2ccccc2c1
inactive: [1] | [2]

CCCOC(=O)c1cc(O)c(O)c(O)c1
inactive: [1] | [2]

Cc1cn([C@H]2C[C@H](N=[N+]=[N-])[C@@H](CO)O2)c(=O)[nH]c1=O
inactive: [1] | [2]

CC(C)(C)c1csc(-c2cc3cc(OCc4ccccc4CC(=O)O)ccc3o2)n1
inactive: [1] | [2]

CCN(Cc1cccnc1)C(=O)c1cccc(Cl)c1[C@]1(C)C(=O)N(Cc2ccc(OC)cc2OC)c2ccc(Cl)cc21
inactive: [1] | [2]

CCCCCCCCCCCO
inactive: [1] | [2]

Cc1cccc2ccccc12
inactive: [1] | [2]

CN(C)C(=O)C1(N2CCCCC2)CCN(CC[C@@]2(c3ccc(Cl)c(Cl)c3)CN(C(=O)c3ccccc3)CCO2)CC1
inactive: [1] | [2]

CC[C@@H]1C[C@H](N(Cc2cc(C(F)(F)F)cc(C(F)(F)F)c2)C(C)=O)c2cc(C(F)(F)F)ccc2N1C(=O)OC(C)C
inactive: [1] | [2]

O=C(O)c1ccccc1C(=O)OCc1ccccc1
inactive: [1] | [2]

CC(C)(C)c1cc(/C=C2\SC(N)=NC2=O)cc(C(C)(C)C)c1O
inactive: [1] | [2] | [3] | [4] | [7] | [9]
active: [1] 77.1 µM | [2] 66 µM | [5] 0.67 µM | [6] 0.754 µM | [8] 0.866 µM

CCCCCCCCOc1ccc(C(=O)c2ccccc2)c(O)c1
inactive: [1] | [2]

CC1=CC(=O)/C(=C(/C)O)C(=O)O1
inactive: [1] | [2]

Cc1ccc(C(C)C)cc1
inactive: [1] | [2]

OCCO
inactive: [1] | [2]

CCCCCCCCCCCCO
inactive: [1] | [2]

CC[C@H](NC(=O)c1cc(F)ccc1NS(=O)(=O)c1cccc2cccnc12)c1ccccc1
inactive: [1] | [2]

O=C(O)c1ccccc1-n1cc(C(=O)O)c(=O)c2cc(Nc3c(F)cc(F)cc3Cl)c(Cl)cc21
inactive: [1] | [2]

Oc1ccccc1
inactive: [1] | [2]

CCOC(=O)O[C@H](C)OC(=O)c1ccc2c(c1)cc(C(=O)NC1CCN(C(C)C)CC1)n2Cc1cc(-c2ccc(Cl)s2)on1
inactive: [1] | [2]

CC(C)(c1cc(Br)c(O)c(Br)c1)c1cc(Br)c(O)c(Br)c1
inactive: [3] | [4] | [6] | [7] | [8]
active: [5] 4.41 µM

CN(C[C@@H](CC[N+]12CCC(C3CCCCC3)(CC1)CC2)c1ccc(Cl)c(Cl)c1)C(=O)c1cc(C(F)(F)F)cc(C(F)(F)F)c1
inactive: [1] | [2]

CC(=O)N1CCN(c2ccc(OC[C@H]3CO[C@](Cn4ccnc4)(c4ccc(Cl)cc4Cl)O3)cc2)CC1
inactive: [1] | [2] | [9]
active: [3] 0.783 µM | [4] 1.42 µM | [5] 0.49 µM | [6] 1.77 µM | [7] 0.895 µM | [8] 1 µM

Cc1cc2c(cc1C(F)(F)F)N(C(=O)Nc1ccc(Oc3cccnc3C)nc1)CC2
inactive: [1] | [2] | [6] | [9]
active: [3] 0.381 µM | [4] 0.495 µM | [5] 0.591 µM | [7] 0.588 µM | [8] 0.227 µM

CCCCCCCCOC(=O)c1cc(O)c(O)c(O)c1
active: [8] 5 µM
not listed: [6] | [10]
inactive: all other assays above

CCCCCCCCCC(=O)O
inactive: [2]

Clc1cc(Cl)c2c(c1)N=C1CCCCCN1C2
not listed: [9] | [10]
inactive: all other assays above

Cc1c2ccccc2c(C)c2c1ccc1ccccc12
inactive: all assays above

C[C@]12CC[C@@H]3c4ccc(O)cc4CC[C@H]3[C@@H]1CC[C@H]2O
inactive: [1] | [2]
active: [3] 3.52 µM | [4] 1.22 µM | [6] 2.13 µM | [7] 2.17 µM | [8] 3.31 µM

O=C(O)Cn1c(=O)n(Cc2ccc(Br)cc2F)c(=O)c2ccc(Cl)cc21
active: [2] 49.7 µM
inactive: [1] | [2] | [3] | [4] | [5] | [10] | [6] | [7] | [8] | [9]

NC(=O)c1nc(-c2cccc(-c3cc(F)ccc3OCC(F)(F)C(F)(F)F)c2)n[nH]1
inactive: all assays above

Cc1oc2c(NC(=O)c3c(Cl)cccc3Cl)cccc2c1C(C)(C)O
active: [3] 3.01 µM | [4] 1.42 µM | [5] 3.07 µM | [8] 2.53 µM
inactive: [1] | [2] | [6] | [7]

COc1ccc2cc(S(=O)(=O)N[C@H](CC(=O)N[C@H](Cc3ccc(CN4[C@H](C)CCC[C@@H]4C)cc3)C(=O)N(C)C(C)C)c3ccc4c(c3)OCO4)ccc2c1
inactive: [1] | [2]

Oc1ccc2ccccc2c1
active: [5] 13.8 µM | [10] 76.7 µM
not listed: [9]
inactive: all other assays above

CCCCCc1ccc(N)cc1
inactive: [1] | [2]

COc1cccc([C@H](O)C2CCN(CCc3ccc(F)cc3)CC2)c1OC
inactive: [1] | [2] | [7] | [9]
active: [3] 27 µM | [4] 1.81 µM | [5] 19.7 µM | [6] 1.22 µM | [8] 9.1 µM

CCCCOC(=O)c1ccc(O)cc1
active: [5] 5 µM
not listed: [9]
inactive: all other assays above

O=C(Nc1ccc(Cl)cc1)Nc1ccc(Cl)c(Cl)c1
active: [3] 0.599 µM | [4] 0.5 µM | [5] 0.418 µM | [8] 0.417 µM
inactive: all other assays above

O=c1c(-c2ccc(O)cc2)coc2cc(O)cc(O)c12
active: [3] 11.9 µM | [5] 30.5 µM | [10] 14.1 µM | [7] 12.4 µM | [8] 4.44 µM
inactive: [1] | [2] | [6]

CN(C)c1ccc(C(=C2C=CC(=[N+](C)C)C=C2)c2ccc(N(C)C)cc2)cc1
inactive: [1] | [2]

CN1C(=O)N(c2ccccc2Br)Cc2cnc(Nc3ccc4c(c3)OCC(CO)O4)nc21 (stereo unspecified)
active: [3] 0.723 µM | [8] 0.679 µM
not listed: [1] | [10]
inactive: all other assays above

CC(C)(O)c1ccc(CNC(=O)c2cccnc2Oc2ccc3nonc3c2)cc1
inactive: [1] | [2]

OC12N=C(c3ccccc3)SC1Cc1cc(Cl)ccc12 (stereo unspecified)
active: [3] 32.8 µM | [6] 17.7 µM | [7] 28.5 µM | [8] 17.6 µM
not listed: [10]
inactive: all other assays above

CCCCCCCC[Si](OCC)(OCC)OCC
inactive: [1] | [2] | [4] | [6] | [7] | [8]

CC1(C)NC(=O)N(c2ccc([N+](=O)[O-])c(C(F)(F)F)c2)C1=O
inactive: [1] | [2]

Clc1ccccc1C(c1ccccc1)(c1ccccc1)n1ccnc1
active: [3] 0.142 µM | [4] 0.00809 µM | [5] 0.0684 µM | [6] 0.00195 µM | [7] 0.0502 µM | [8] 0.0401 µM | [9] 0.244 µM
inactive: [1] | [2]

CCCCOC(=O)CC(CC(=O)OCCCC)(OC(C)=O)C(=O)OCCCC
inactive: [1] | [2]

Cc1ccc2oc(CN(Cc3ccccc3)C(=O)Nc3c(F)cc(F)cc3F)c(-c3ccc(Cl)cc3)c2c1
active: [5] 4.83 µM | [8] 1.36 µM
not listed: [10]
inactive: all other assays above

C[C@]12CC[C@@H]3c4ccc(O)cc4CC[C@H]3[C@@H]1CCC2=O
active: [4] 1.6 µM

CCCCCCCCCCCC[N+](C)(C)C
not listed: [9] | [10]
inactive: all other assays above

CCN(CC)C(=O)c1cc(S(=O)(=O)Cc2ccccc2)c(N2CCC(c3ccccc3)CC2)cc1N(CC)CCN(C)C
inactive: [1] | [2]

Reference: PubChem BioAssay (EPA / NIEHS)
